# Activity calls are given as the source filed them. The rule behind the calls is not given here.
# Target: Histone deacetylase 7 (Homo sapiens) (UniProt Q8WUI4)
# Test: HDAC7 deacetylase inhibition, profiling panel, selectivity assay for E-cadherin restoration project, biochemical, human (AID 651907)
# Histone deacetylase 7 (Homo sapiens), sequence (Q8WUI4 whole entry, looked up): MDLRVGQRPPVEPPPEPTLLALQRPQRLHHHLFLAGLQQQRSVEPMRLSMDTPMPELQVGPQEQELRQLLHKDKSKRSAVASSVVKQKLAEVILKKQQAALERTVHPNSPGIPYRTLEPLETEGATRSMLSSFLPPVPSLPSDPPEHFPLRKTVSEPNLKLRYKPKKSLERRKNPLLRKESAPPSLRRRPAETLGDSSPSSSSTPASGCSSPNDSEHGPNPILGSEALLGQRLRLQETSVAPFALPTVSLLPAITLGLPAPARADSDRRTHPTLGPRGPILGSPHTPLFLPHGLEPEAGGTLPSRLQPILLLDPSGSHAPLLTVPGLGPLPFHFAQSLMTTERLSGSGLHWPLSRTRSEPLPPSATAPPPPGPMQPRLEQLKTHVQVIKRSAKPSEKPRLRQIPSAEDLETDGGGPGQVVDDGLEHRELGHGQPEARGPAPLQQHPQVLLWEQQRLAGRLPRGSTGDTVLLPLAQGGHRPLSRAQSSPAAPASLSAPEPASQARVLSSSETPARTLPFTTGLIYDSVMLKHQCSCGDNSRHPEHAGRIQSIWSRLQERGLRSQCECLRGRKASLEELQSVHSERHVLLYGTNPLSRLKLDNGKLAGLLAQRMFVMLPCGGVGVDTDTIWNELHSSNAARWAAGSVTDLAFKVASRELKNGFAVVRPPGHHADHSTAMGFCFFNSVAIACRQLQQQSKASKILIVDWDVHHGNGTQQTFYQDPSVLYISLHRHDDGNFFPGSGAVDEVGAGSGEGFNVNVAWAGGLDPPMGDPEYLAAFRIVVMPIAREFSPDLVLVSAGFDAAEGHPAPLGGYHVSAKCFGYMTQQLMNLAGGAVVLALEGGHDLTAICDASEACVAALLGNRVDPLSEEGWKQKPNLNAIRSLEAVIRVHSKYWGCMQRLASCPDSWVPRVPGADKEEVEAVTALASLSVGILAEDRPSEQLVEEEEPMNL
compound,measurement,value
O=C(NCCCNC(=O)c1ccc[nH]c1=O)c1cc(-c2ccccc2)on1,outcome,inactive
